Screening data from PubChem.
Compounds with a hit are over-represented: about 2.5% of the library has one in this group of screens.
Cruzain inh noDet – qHTS Assay for Promiscuous and Specific Inhibitors of Cruzain (without detergent); AID 1476, 2009; Potency, µM, most hits filed as inhibitors; purified cruzain, Z-FR-AMC fluorescence, no detergent; 2.3% of 200,000 active; also: nearly all actives have a fitted effect of over 40% in size
Target sequence (P25779 123-467 limits assumed): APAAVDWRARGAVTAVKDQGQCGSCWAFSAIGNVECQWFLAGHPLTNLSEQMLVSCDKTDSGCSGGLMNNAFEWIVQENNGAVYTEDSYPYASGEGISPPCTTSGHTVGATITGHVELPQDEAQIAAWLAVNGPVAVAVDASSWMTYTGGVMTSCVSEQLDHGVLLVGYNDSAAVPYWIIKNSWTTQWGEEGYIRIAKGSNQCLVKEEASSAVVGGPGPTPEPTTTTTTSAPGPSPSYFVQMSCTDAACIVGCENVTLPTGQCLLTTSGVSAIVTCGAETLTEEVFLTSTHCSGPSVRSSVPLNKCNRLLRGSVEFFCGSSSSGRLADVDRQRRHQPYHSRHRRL
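Detergent-free condition (0.00005% Triton X-100) in acetate buffer pH 5.5 with DTT. 1.5 nM enzyme and compound were pre-mixed 15 min, then 2 uM Z-FR-AMC substrate added; reaction progress from fluorescence change between first and third reads (60 s).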
Cruzain Triton – qHTS Assay for Promiscuous and Specific Inhibitors of Cruzain (with detergent); Cruzipain (Trypanosoma cruzi), P25779; purified cruzain, Z-FR-AMC fluorescence, 0.01% Triton; Potency, µM, usual class: inhibitors; 0.43% of 200,000 active; also: nearly all actives have a fitted effect of over 40% in size
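Sodium acetate buffer (100 mM, pH 5.5) containing 5 mM DTT and 0.01% Triton X-100 hosted 1.5 nM cruzain and test compound for 15 min at room temperature. Cleavage of 2 uM Z-FR-AMC was then tracked by fluorescence.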
Hits are given with their value; 0 = inactive; ? = inconclusive. Calls follow the shape of the dose curve; as a rule, active = well fitted curve in the direction sought with a large enough effect; inconclusive = small, poorly fitted or top-dose-only effect, or another doubt; inactive = no such curve, though single readings can be large; an effect the other way counts as inactive or inconclusive.

SMILES	Cruzain inh noDet	Cruzain Triton
O=C(Nc1cccc(Cl)c1)Nc1nc(-c2ccc(Cl)cc2)cs1	10µM	0
O=C(CSc1ncc2c(n1)-c1ccc(Cl)cc1N(Cc1ccccc1)S2(=O)=O)Nc1ccc(F)c(F)c1	0	0
CCCCc1nc2ccccc2n2c(-c3ccc(C)cc3)c3c(=O)n(C)c(=O)n(C)c3c12	0	0
Cc1cc(/C=C2\C(=N)N3C(SCc4ccccc4)=NSC3=NC2=O)c(C)n1Cc1ccccc1	3.16µM	0
Cc1cc(F)ccc1NC(=O)c1csc2c1CCC(C)C2 (stereo not drawn)	0	0
COCCCNC(=O)c1[nH]c2cc(OC)ccc2c1Sc1ccc(C)cc1	0	0
COc1ccc2oc(=O)c(/C(C)=N/Nc3nc(-c4cc(C)ccc4C)cs3)cc2c1	13µM	0
O=C(Oc1ccc(NC2=C(Cl)C(=O)c3ccccc3C2=O)cc1)c1ccc([N+](=O)[O-])cc1	13µM	0
CCOc1cccc2sc(N(Cc3cccnc3)C(=O)c3ccco3)nc12	0	0
COc1cccc(-n2c(SCC(=O)Nc3ccc(F)cc3F)nc3c([nH]c4ccccc43)c2=O)c1	0	0
O=C(NC(=S)Nc1ccccc1N1CCOCC1)c1ccco1	0	0
CCOC(=O)C1=C(C)N=c2s/c(=C/c3ccco3)c(=O)n2C1c1cccc(OC)c1 (stereo not drawn)	25µM	0
Cc1ccc(-c2nnn(CC(=O)NCC3CC3)n2)o1	0	0
Cc1ccc2c(c1)cc(C(=O)Nc1ccc(F)cc1F)n2C	0	0
O=C(NN1C(=O)c2cc(Br)ccc2NC1c1cc(Br)cc(Br)c1O)c1ccncc1 (stereo not drawn)	10µM	0
CCOC(=O)C1=C(C)NC(=S)NC1c1ccc(-c2ccc(Cl)cc2)o1 (stereo not drawn)	?	0
O=C(CCn1ccc2cc(S(=O)(=O)N3CCCC3)ccc21)NCc1ccccc1Br	0	0
Cc1ccc(C(=O)NC(=S)Nc2cccc(-c3nc4ccccc4s3)c2)cc1	?	0
COc1ccc(C2C(C(C)=O)=C(C)N=c3s/c(=C/c4ccc5c(c4)OCO5)c(=O)n32)cc1 (stereo not drawn)	10µM	0
CCOC(=O)N1CCc2c(sc3c2c(=O)n(Cc2ccccc2)c(=O)n3Cc2cccc(Cl)c2)C1	7.94µM	0
COC(=O)c1cc(Nc2nc3ccccc3nc2NS(=O)(=O)c2ccc(C)cc2)ccc1Cl	0	0
COc1cc2c(C#N)c(N3CCc4ccccc4C3)nc(N)c2c(N)n1	13µM	0
COc1cc2c(cc1OC)C1N(CC2)C(=O)CCC12C(=O)CCCC2=O (stereo not drawn)	0	0
COc1ncnc2sc(-c3ccccc3)cc12	0	0
Cc1ccc(-c2nnc3n2N=C(c2ccccc2)CS3)cc1	0	0
SMILES	Cruzain inh noDet	Cruzain Triton
COc1ccc(C)cc1NC(=O)CSc1ncc2c(n1)-c1ccc(Cl)cc1N(Cc1ccccc1)S2(=O)=O	3.16µM	0
CC1(C)Cc2c(C#N)c(NCCN3CCOCC3)nc(-c3ccco3)c2CO1	0	0
Cc1cc2nc(-c3cccc(NC(=O)C(C)C)c3C)oc2cc1C	0	0
O=C(NCc1ccco1)c1ccc2c(c1)N(Cc1ccc(Cl)cc1)C(=O)c1ccccc1S2(=O)=O	25µM	0
CCCCCCNC(=O)c1c(O)c2ccccc2[nH]c1=O	25µM	0
CCc1nnc(NC(=O)c2ccc(COc3ccc(C)cc3)o2)s1	25µM	0
CCc1cccc(CC)c1NC(=O)C(CC)n1nc(C)n2c(cc3cc(C)ccc32)c1=O (stereo not drawn)	0	0
Cn1c(=O)oc2cc(S(=O)(=O)NC(Cc3ccccc3)C(=O)Nc3ccc(F)c(Cl)c3)ccc21 (stereo not drawn)	0	0
O=C(C1=C[C@@H]2[C@H]3C(=O)N(c4cccc(Cl)c4)C(=O)[C@H]3[C@@H](C(=O)c3ccc(Cl)cc3)N2C=C1)c1ccccc1	16µM	0
Nc1ccc(-c2nc3ccc([N+](=O)[O-])cc3[nH]2)cc1	0	0
COc1ccc(-c2oc(NC(=O)c3ccc(C)cc3)c(C#N)c2-c2ccc(OC)cc2)cc1	13µM	0
CC1=CSC2=NC(=O)/C(=C\c3cccn3-c3ccccc3)C(=N)N12	12.6µM	0
O=C(Nc1cc(Sc2ccccn2)cc([N+](=O)[O-])c1)c1ccc([N+](=O)[O-])cc1	32µM	0
COc1cc(C2CC(=O)Oc3ccc(O)cc32)cc(OC)c1OC (stereo not drawn)	0	0
Cc1ccc2nc(SC(C)C(=O)NC3CCCc4ccccc43)[nH]c2c1 (stereo not drawn)	0	10µM
COc1cccc(Cn2c(C)c(CNC3CCCCC3)c(C(=O)O)c2C)c1	0	0
COc1ccc(-c2c[n+]3c4n2CCCCC4=C(c2ccc(Br)cc2)C3)cc1	10µM	0
O=C(COC(=O)CNC(=O)c1cccc([N+](=O)[O-])c1)Nc1nc2ccccc2s1	?	0
CCOC(=O)c1ccc(Nc2c(-c3ccc(OC)cc3)nc3nc[nH]n23)cc1	0	0
COc1cc2c(C#N)c(N3CCCCC3)nc(N)c2c(N)n1	0	0
CCCC(=O)c1cc(O)c(O)cc1O	0	0
CC/C(=C(/c1ccccc1)c1ccc(OCCN(C)C)cc1)c1ccccc1	0	0
CC(C)c1ccc(Nc2sc(C(=O)c3ccccc3)c(N)c2S(=O)(=O)c2ccccc2)cc1	3.98µM	0
Clc1ccc(C2=Nn3c(nnc3-c3cccs3)SC2)cc1	7.9µM	0
O=[N+]([O-])c1ccc(CSc2nc3ccccc3[nH]2)cc1	0	0
SMILES	Cruzain inh noDet	Cruzain Triton
O=C(CCc1ccccc1)NC(NC(=S)Nc1cccc(Cl)c1)C(Cl)(Cl)Cl (stereo not drawn)	7.9µM	0
CCCSc1nnc2c(n1)OC(CC)N(C(C)=O)c1ccccc1-2 (stereo not drawn)	0	0
C1CCN(c2nc(N3CCCCC3)nc(N3CCNCC3)n2)CC1	0	0
Cn1cc(C(=O)N/N=C/C=C/c2ccccc2)ccc1=O	0	0
Cc1ccc(S(=O)(=O)Oc2ccccc2/C=N/NC(N)=S)cc1	?	7.08µM
Cc1ccccc1CNC(=O)Cc1csc2ccccc12	0	0
O=C(NC1CCCCC1)c1ccc2c(c1)N(Cc1ccccc1Cl)C(=O)c1ccccc1S2	10µM	0
COc1ccc(-c2nn(-c3ccccc3)cc2/C=N/NC(=O)c2cccc(S(=O)(=O)Nc3ccccc3Cl)c2)cc1	7.94µM	0
O=C(c1cccc(F)c1)N1CCC2(CC1)CN(c1cccc(-c3ccccc3)c1)C2	0	0
Cc1ccc(CCNC(=O)c2ccc3c(c2)N(Cc2cccc(C)c2)C(=O)c2ccccc2S3(=O)=O)cc1	?	0
COc1ccc(NC(=O)c2cc(C)nc3ccccc23)cc1S(=O)(=O)Nc1ccccc1Cl	?	0
Cc1cc(C)cc(-n2c(C)cc(/C=C3\C(=N)N4N=C(CC(C)C)SC4=NC3=O)c2C)c1	25µM	0
Cc1c(NC(=O)c2cccs2)cccc1-c1nc2cc(Cl)ccc2o1	?	0
CC1CCCN(S(=O)(=O)c2ccc(N3CCCCS3(=O)=O)cc2)C1 (stereo not drawn)	0	0
Cc1ccc(CNC(=O)CCc2c(C)nc3nc(C)nn3c2C)cc1	0	0
Cc1cccc(N2CC(C(=O)Nc3nnc(SCC(=O)Nc4nccs4)s3)CC2=O)c1 (stereo not drawn)	6.31µM	0
COc1cc(OC)c(N(C)C(=O)Nc2cn(CC(C)C)c(=O)c3ccccc23)cc1Cl	?	0
O=C(NCCCN1CCN(c2ccccc2F)CC1)c1cc2c(s1)-c1ccccc1OC2	0	0
